Consider 33 compounds from the supplement of paper PMC9334596.

This experiment concerns mPer2Luc MEF. Kind of experiment: PER2::LUC luminescence relative to vehicle control (fold of vehicle); higher = higher PER2::LUC reporter signal. The settings on record: 10 µM. The procedure, abridged: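 The value is PER2::LUC luminescence expressed as fold of vehicle control. Mouse embryonic fibroblasts carrying the mPer2Luc reporter were seeded at ~3000 cells per well in 384-well plates and grown in DMEM with 10% FBS at 37 °C and 5% CO2. Compounds from commercial libraries were added at 10 μM 48 h after seeding, and luminescence was read with the ONE-Glo luciferase assay system 24 h and 30 h after treatment, followed by an alamarBlue viability assay.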

“And” between values parts separate entries of the source, which are not always exact repeats. Equal values may be shown once. The full ranking holds about 5,300 compounds; the median of “PER2::LUC luminescence relative to vehicle control” is about 0.96, and the highest 2% start at about 1.3. The sample holds the highest values, similar compounds and a random draw of the others, so the mix is not that of the screen.

`COc1ccc2nc(/C=C/c3cccc([N+](=O)[O-])c3)n(-c3ccc(C(=O)O)cc3)c(=O)c2c1`: the “PER2::LUC luminescence” value reads like this: (time after treatment 24 h) 1.05; (time after treatment 30 h) 1.01.
Consider `O=c1cc(-c2ccccc2)oc2c(O)c(O)ccc12`, for which the “PER2::LUC luminescence” value reads like this: (time after treatment 24 h) 0.582; (time after treatment 30 h) 0.632.
The matching figures for `CC1(C)CCC[C@](C)([C@H]2CC[C@]3(C)[C@@H]2[C@H](O)C[C@@H]2[C@@]4(C)CC[C@H](O)C(C)(C)[C@@H]4CC[C@]23C)O1`: 1.02 and 1.02.
The matching figures for `C[C@@H]1O[C@@H](OC[C@H]2O[C@@H](OCCc3ccc(O)c(O)c3)[C@H](O)[C@@H](O[C@@H]3O[C@@H](C)[C@H](O)[C@@H](O)[C@H]3O)[C@@H]2OC(=O)/C=C/c2ccc(O)c(O)c2)[C@H](O)[C@H](O)[C@H]1O`: 1.09 and 0.982.
The matching figures for `COc1ccccc1C(=O)Nc1cccc(NC(=O)c2cccc(C)c2)c1`: 0.917 and 0.985.
In the case of `OCC1OC(O)CC(O)C1O` (stereo unspecified), the “PER2::LUC luminescence” value (time after treatment 24 h) is 1.15 and the “PER2::LUC luminescence” value (time after treatment 30 h) was found to be 0.973.
The matching figures for `COc1cc(O)c2c(=O)cc(-c3ccc(O)cc3)oc2c1`: 1.21 and 1.32.
Taken in the same sequence, the figures for `C=CC(C1=CC(=O)C(OC)=CC1=O)c1ccc(OC)cc1` (stereo unspecified) were 1.16 and 1.02.
As to `COc1cccc(-c2cc(=O)c3ccc(OC)cc3o2)c1`, the “PER2::LUC luminescence” value came to 0.879 (time after treatment 24 h) and 0.955 (time after treatment 30 h).
`Nc1nc(=O)c2c([nH]1)NCC(CNc1ccc(C(=O)N[C@@H](CCC(=O)O)C(=O)O)cc1)=N2`: the “PER2::LUC luminescence” value reads like this: (time after treatment 24 h) 1.06; (time after treatment 30 h) 0.985.
Consider `Cc1ccc2c(Nc3ccc(Cl)cc3)nccc2c1Nc1ncccc1-c1ncnc2nc[nH]c12`, for which the “PER2::LUC luminescence” value reads like this: (time after treatment 24 h) 0.42; (time after treatment 30 h) 0.349.
Consider `COc1ccc2oc(-c3ccccc3)c(OC)c(=O)c2c1`, for which the “PER2::LUC luminescence” value came to 1.54 (time after treatment 24 h) and 1.73 (time after treatment 30 h).
The matching figures for `C[C@H]1COC2(CCN(c3nc(=O)c4cc(C(F)(F)F)cc([N+](=O)[O-])c4s3)CC2)O1` (racemic): 1.32 and 1.39.
The matching figures for `COc1cc2ccc(=O)oc2cc1O`: 1.02 and 1.04.
On to `O=c1c(-c2ccc(O)cc2)coc2cc(O[C@@H]3O[C@H](CO)[C@@H](O)[C@H](O)[C@H]3O)ccc12`, for which the “PER2::LUC luminescence” value reads like this: (time after treatment 24 h) 1.25; (time after treatment 30 h) 1.39.
Taken in the same sequence, the figures for `CC(C(=O)O)c1ccc(-c2ccccc2)c(F)c1` (stereo unspecified) were 1.15 and 1.06.
The matching figures for `NC[C@H]1CC[C@H](C(=O)Oc2ccc(CCC(=O)O)cc2)CC1`: 0.828 and 0.901.
Taken in the same sequence, the figures for `COc1ccccc1N1CCN(CCN2C(=O)N=C3C(=Nc4ccccc43)C2=O)CC1` were 0.831 and 0.823.
As for `CCO[C@H]1CN(C2CCC(O)(c3ccc4c(c3)OCO4)CC2)C[C@@H]1NC(=O)CNC(=O)c1cccc(C(F)(F)F)c1` (stereo partly specified), the “PER2::LUC luminescence” value runs as follows: (time after treatment 24 h) 0.97; (time after treatment 30 h) 0.88.
Taken in the same sequence, the figures for `O=C[C@H](O)[C@H](O)CO` were 0.921 and 0.987.
Consider `O=C[C@H](O)[C@@H](O)[C@H](O)CO` (racemic), for which the “PER2::LUC luminescence” value (time after treatment 24 h) came to 0.94 and the “PER2::LUC luminescence” value (time after treatment 30 h) amounted to 1.06.
On to `O=C(/C=C/c1ccc(O)c(O)c1)c1ccc(O)cc1O`, for which the “PER2::LUC luminescence” value runs as follows: (time after treatment 24 h) 1.04; (time after treatment 30 h) 1.13.
`CCOC(=O)C1=C(C)NC(C)=C(C(=O)OC)C1c1cccc([N+](=O)[O-])c1` (stereo unspecified): the “PER2::LUC luminescence” value (time after treatment 24 h) is 1.06 and 0.626; the “PER2::LUC luminescence” value (time after treatment 30 h) was 1.37 and 0.715.
For the compound `COc1cccc(CNC(=O)Nc2nc(-c3ccncc3)cs2)c1`, the “PER2::LUC luminescence” value (time after treatment 24 h) stood at 0.558 and the “PER2::LUC luminescence” value (time after treatment 30 h) turned out to be 0.601.
Taken in the same sequence, the figures for `O=c1cc(-c2cc(O)c(O)c(O)c2)oc2cc(O)cc(O)c12` were 0.957 and 0.941.
Turning to `CCOc1ccc(C(=O)c2ccc(OC)c(O)c2O)cc1`, the “PER2::LUC luminescence” value (time after treatment 24 h) was found to be 0.983 and the “PER2::LUC luminescence” value (time after treatment 30 h) came to 0.916.
As for `N#Cc1ccc(C(c2ccc(C#N)cc2)n2cncn2)cc1`, the “PER2::LUC luminescence” value (time after treatment 24 h) amounted to 0.794 and the “PER2::LUC luminescence” value (time after treatment 30 h) was determined as 1.11.
Taken in the same sequence, the figures for `COc1cc(-c2coc3cc(O)c(OC)c(O)c3c2=O)cc(O)c1OC` were 1.37 and 1.39.
As to `O=C1/C(=C/c2cccs2)CC/C1=C\c1cccs1`, the “PER2::LUC luminescence” value reads like this: (time after treatment 24 h) 1.07; (time after treatment 30 h) 1.01.
Take `CC(=O)OC[C@@]1(O)C[C@@]23CC[C@@H]4c5ccoc5C=C[C@@]4(C)[C@@H]2CC[C@@H]1C3`: the “PER2::LUC luminescence” value was 1.02 (time after treatment 24 h) and 0.958 (time after treatment 30 h).
Taken in the same sequence, the figures for `N#CCC(C1CCCC1)n1cc(-c2ncnc3[nH]ccc23)cn1` (stereo unspecified) were 1.26 and 1.51.
The matching figures for `COc1cccc2oc(-c3ccccc3)cc(=O)c12`: 1.41 and 1.43.
The matching figures for `CC1=C([C@@H]2C=C3[C@@H](CC[C@]4(C)[C@@H]([C@H](C)CCCC(C)C)CC[C@@H]34)n3c(=O)n(-c4ccccc4)c(=O)n32)C[C@@H](O)C[C@@H]1O`: 0.94 and 0.899.
